# Source: PubChem BioAssay (NCATS)
# Where “and” joins values, the source holds several entries; their conditions need not be identical. Equal entries are not always repeated. Inconclusive results are not listed. A call without a number means that no potency is given here. Calls of active or inactive are those of the source. Unless noted, the call rests on the fitted dose curve; in most records, active means well fitted curve in the direction sought with a large enough effect; inconclusive means small, poorly fitted or top-dose-only effect, or another doubt; inactive means no such curve, though single readings can be large; an effect the other way counts as inactive or inconclusive.
# Legend:
# [1] = qHTS assay for small molecule agonists of retinoid X receptor alpha signaling (AID 588544; calls by dose curve); settings: HEK293T RXRa-UAS-bla, beta-lactamase reporter, 18 h; 530 nm emission
# [2] = target: Retinoic acid receptor RXR-alpha (Homo sapiens) (UniProt P19793); experiment: as above; settings: HEK293T RXRa-UAS-bla, beta-lactamase reporter, 18 h; series mostly up to 76.7 µM
# [3] = target: Thyroid hormone receptor beta (Homo sapiens) (UniProt P10828); experiment: qHTS assay for small molecule agonists of thyroid hormone receptor beta signaling (AID 588545; calls by dose curve); settings: TR-UAS-bla GripTite HEK 293, beta-lactamase ratio, agonist mode, 18 h, percent of T3 response, DMSO as zero; series mostly up to 76.7 µM
# How it was run: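 In this cell-based screen, titrated compounds act on HEK 293 cells held in medium with 2% charcoal/dextran FBS, NEAA and pyruvate for 18 hrs at 37 C. Responses are expressed relative to T3 (10 nM) as 100% and basal DMSO as 0%.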
# [4] = qHTS assay for small molecule antagonists of retinoid X receptor alpha signaling (AID 588546; active means well fitted inhibition curve with a large enough effect in the signal ratio, with a control signal flat, not every such curve was filed as active; the % refers to the signal ratio;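 further: cells stimulated with 9-cis-retinoic acid as agonist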); settings: HEK293T RXRa-UAS-bla, beta-lactamase ratio, antagonist mode; measured here: W530 green channel, cytotoxicity proxy
# How it was run: (§1)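 Beta-lactamase reporter inhibition, read as CCF4 fluorescence ratio (ex 405, em 460/530 nm) after 2 h at RT. HEK293T UAS-bla cells, 2500/well, were stimulated with 9-cis-RA at 500 or 100 nM final alongside test compound for 18 h at 37 C.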
# [5] = target: Retinoic acid receptor RXR-alpha (Homo sapiens) (UniProt P19793); experiment: as above; settings: HEK293T RXRa-UAS-bla, beta-lactamase ratio, antagonist mode
# How it was run: as §1
# [6] = target: Voltage-gated inwardly rectifying potassium channel KCNH2 (Homo sapiens) (UniProt Q12809); experiment: qHTS Assay for Small Molecule Inhibitors of the Human hERG Channel Activity (AID 588834); settings: U2OS BacMam hERG, FluxOR thallium flux fluorescence; series mostly up to 46.1 µM;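 further: lower thallium flux fluorescence means stronger hERG block; nearly all actives have a fitted effect of over 50% in size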; further: potency means the concentration at half of the fitted maximal effect
# How it was run: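 U2OS cells BacMam-transduced with hERG, 2000 cells/well, compound ~10 min at 37 °C before stimulation buffer. FluxOR thallium flux fluorescence read kinetically on FDSS; decrease indicates block; AC50 from Hill fits.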
# [7] = target: Luciferin 4-monooxygenase (Photinus pyralis) (UniProt P08659); experiment: Biochemical firefly luciferase enzyme assay for NPC (AID 624030); further: nearly all actives have a fitted effect of over 70% in size; further: potency means the concentration at half of the fitted maximal effect; settings: purified P. pyralis luciferase, luminescence, 5 min; series mostly up to 58.6 µM
# How it was run: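 Direct inhibition of firefly luciferase enzyme (10 nM final, 50 mM Tris Acetate) assessed by luminescence within 5 minutes. Percent activity scaled between DMSO and PTC124 positive control, with concentration-effect curves classified by fit quality and response.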
# [8] = S16 Schwann cell viability assay (CellTiter-Glo assay) (AID 624031); settings: S16 rat Schwann cells viability, 24 h; series mostly up to 57.5 µM;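 further: cellular ATP luminescence as a viability measure; nearly all actives have a fitted effect of over 70% in size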
# How it was run: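 CellTiter-Glo ATP luminescence counter-screen in untransfected S16 rat Schwann cells, 24h compound exposure at 37 degree Celsius after overnight seeding (500-750 cells/well); response scaled between cell-free wells and DMSO (0% activity), curves classed by r2 and magnitude.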
# [9] = S16 Schwann cell PMP22 intronic element firefly luciferase assay (AID 624032); settings: S16 rat Schwann cells, PMP22 element FLuc, 24 h; series mostly up to 57.5 µM; further: nearly all actives have a fitted effect of over 30% in size; further: potency means the concentration at half of the fitted maximal effect
# How it was run: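 Luciferase reporter of PMP22 intronic-element expression in stably transfected S16 rat Schwann cells, read by ONE-Glo luminescence after 24 h compound exposure at 37 C. Activity scaled between DMSO (0%) and positive-control PTC124; concentration-effect curves quality-classified.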
# [10] = S16 Schwann cell PMP22 intronic element beta-lactamase assay (AID 624044; calls by dose curve; further: nearly all actives have a fitted effect of over 15% in size; further: potency means the concentration at half of the fitted maximal effect); settings: S16 rat Schwann cells, PMP22 element beta-lactamase FRET, 24 h; series mostly up to 38.3 µM
# How it was run: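 Rat S16 Schwann cells with beta-Lac driven by a PMP22 intronic element, compound-treated 24 h at 37 °C. LiveBLAzer FRET B/G read: 460 nm normalized to potassium clavulanate vs DMSO; 535 nm FRET as viability; concentration-effect curves classified.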
# Sequence of Voltage-gated inwardly rectifying potassium channel KCNH2 (Homo sapiens) (Q12809 whole entry, looked up): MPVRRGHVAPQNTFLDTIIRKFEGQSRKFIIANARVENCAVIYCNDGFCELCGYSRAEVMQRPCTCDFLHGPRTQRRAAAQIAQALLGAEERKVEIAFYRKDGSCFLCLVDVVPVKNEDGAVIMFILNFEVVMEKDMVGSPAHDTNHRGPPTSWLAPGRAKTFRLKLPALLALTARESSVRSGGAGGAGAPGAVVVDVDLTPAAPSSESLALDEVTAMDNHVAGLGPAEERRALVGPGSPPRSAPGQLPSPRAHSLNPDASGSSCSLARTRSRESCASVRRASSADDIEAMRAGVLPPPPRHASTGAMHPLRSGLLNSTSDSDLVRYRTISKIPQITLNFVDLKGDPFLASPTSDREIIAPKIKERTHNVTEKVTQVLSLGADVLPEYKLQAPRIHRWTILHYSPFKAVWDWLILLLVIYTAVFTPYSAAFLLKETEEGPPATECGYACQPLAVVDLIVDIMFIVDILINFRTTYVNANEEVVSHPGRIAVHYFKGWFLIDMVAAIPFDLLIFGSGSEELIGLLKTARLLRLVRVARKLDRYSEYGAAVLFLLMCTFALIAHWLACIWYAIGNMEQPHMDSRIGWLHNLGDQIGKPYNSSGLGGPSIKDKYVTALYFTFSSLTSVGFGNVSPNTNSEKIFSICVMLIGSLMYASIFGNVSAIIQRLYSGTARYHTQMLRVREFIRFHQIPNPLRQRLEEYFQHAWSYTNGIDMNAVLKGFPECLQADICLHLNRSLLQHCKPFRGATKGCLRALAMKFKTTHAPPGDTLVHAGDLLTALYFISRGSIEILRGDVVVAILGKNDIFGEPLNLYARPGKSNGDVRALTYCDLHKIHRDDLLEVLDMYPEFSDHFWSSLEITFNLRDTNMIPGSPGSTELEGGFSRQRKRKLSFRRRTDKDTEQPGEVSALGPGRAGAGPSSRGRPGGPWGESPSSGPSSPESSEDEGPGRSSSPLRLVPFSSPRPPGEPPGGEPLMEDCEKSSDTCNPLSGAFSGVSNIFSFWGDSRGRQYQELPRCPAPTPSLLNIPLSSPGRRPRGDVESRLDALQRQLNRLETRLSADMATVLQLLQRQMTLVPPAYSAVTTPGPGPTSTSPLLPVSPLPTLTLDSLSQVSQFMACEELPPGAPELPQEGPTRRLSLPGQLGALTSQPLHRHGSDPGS
# Sequence of Thyroid hormone receptor beta (Homo sapiens) (P10828 whole entry, looked up): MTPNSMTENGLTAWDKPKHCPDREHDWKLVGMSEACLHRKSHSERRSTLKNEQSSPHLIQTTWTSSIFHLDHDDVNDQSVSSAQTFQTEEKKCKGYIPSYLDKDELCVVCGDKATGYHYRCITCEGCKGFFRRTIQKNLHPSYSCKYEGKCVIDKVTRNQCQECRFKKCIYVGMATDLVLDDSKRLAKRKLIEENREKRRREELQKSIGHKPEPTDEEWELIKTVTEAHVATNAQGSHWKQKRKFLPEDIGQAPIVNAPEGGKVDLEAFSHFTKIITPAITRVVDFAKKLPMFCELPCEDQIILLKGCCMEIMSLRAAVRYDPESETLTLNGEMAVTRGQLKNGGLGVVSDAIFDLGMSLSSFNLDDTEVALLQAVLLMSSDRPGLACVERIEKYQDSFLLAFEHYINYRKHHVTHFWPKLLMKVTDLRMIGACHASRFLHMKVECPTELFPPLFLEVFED
# Sequence of Luciferin 4-monooxygenase (Photinus pyralis) (P08659 whole entry, looked up): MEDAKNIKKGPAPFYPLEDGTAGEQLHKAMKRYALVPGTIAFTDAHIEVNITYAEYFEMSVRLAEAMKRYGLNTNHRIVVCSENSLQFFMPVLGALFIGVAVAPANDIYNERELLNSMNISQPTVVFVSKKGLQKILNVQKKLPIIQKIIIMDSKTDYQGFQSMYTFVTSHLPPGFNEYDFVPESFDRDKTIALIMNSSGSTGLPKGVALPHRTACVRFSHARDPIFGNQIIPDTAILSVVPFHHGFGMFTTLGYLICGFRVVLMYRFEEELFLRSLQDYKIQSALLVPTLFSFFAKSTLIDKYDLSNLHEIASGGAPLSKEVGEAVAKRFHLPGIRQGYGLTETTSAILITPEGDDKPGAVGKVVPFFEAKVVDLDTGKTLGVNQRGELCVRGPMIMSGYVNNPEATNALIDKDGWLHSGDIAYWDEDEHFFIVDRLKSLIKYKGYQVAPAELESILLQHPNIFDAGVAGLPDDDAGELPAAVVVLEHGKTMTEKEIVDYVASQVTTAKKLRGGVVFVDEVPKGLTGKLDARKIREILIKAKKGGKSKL
# Sequence of Retinoic acid receptor RXR-alpha (Homo sapiens) (P19793 whole entry, looked up): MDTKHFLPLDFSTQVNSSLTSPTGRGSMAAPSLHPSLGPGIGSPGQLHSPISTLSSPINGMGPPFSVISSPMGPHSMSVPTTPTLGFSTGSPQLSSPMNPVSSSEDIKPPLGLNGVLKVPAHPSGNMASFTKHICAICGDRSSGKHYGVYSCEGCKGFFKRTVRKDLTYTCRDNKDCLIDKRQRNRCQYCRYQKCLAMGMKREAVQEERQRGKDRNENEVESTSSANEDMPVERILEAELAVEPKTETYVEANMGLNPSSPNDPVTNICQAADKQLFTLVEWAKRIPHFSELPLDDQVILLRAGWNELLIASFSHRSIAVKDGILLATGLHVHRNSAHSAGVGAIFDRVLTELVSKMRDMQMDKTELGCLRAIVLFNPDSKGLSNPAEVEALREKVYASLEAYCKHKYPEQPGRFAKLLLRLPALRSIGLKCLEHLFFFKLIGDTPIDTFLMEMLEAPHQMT
Structure (SMILES),max response [1],outcome [2],outcome [3],max response [4],max response [5],Potency [6],Potency [7],Potency [8],Potency [9],Potency [10]
CN(C)CCOC(C)(c1ccccc1)c1ccccn1 (centres undefined),19.3%,inactive,inactive,3.38%,-25.1% (inactive),inactive,,,,
CN(C)CCC=C1c2ccccc2CCc2ccccc21,20%,inactive,inactive,,,,inactive,,,
NC(N)=NCCC[C@H](N)C(=O)O,,,,,,inactive,,,,
C[C@]12C[C@H](O)[C@H]3[C@@H](CCC4=CC(=O)CC[C@@]43C)[C@@H]1CC[C@@H]2C(=O)CO,2.39% and 24.9%,inactive,inactive,12.2%,9.95% (inactive),inactive,inactive,inactive,inactive,
O=C(O)[C@H](O)c1ccccc1,,,,,,inactive,,,,
COc1ccc(Cl)cc1C(=O)NCCc1ccc(S(=O)(=O)NC(=O)NC2CCCCC2)cc1,,,inactive,15.3%,-9.84% (inactive),,inactive,inactive,,inactive
Oc1cccc(O)c1,-9.49%,inactive,inactive,-5.21%,1.73% (inactive),inactive,inactive,inactive,inactive,inactive
CC1=C(C/C=C(\C)CCC[C@H](C)CCC[C@H](C)CCCC(C)C)C(=O)c2ccccc2C1=O,,,,,,inactive,,,,
NCCNCCNCCN,1.23%,inactive,inactive,-7.08%,10.1% (inactive),inactive,inactive,inactive,inactive,
CC1(C)[C@@H]2CC[C@@]1(C)C(=O)C2,-8.55%,inactive,inactive,1.15%,2.47% (inactive),inactive,inactive,inactive,2.56 µM (active),9.99 µM (active)
CC(O)CN(CCN(CC(C)O)CC(C)O)CC(C)O (centres undefined),,,,-7.75%,-14.1% (inactive),inactive,inactive,inactive,inactive,
CC(O)COc1ccccc1 (centres undefined),-14.5%,inactive,inactive,-7.54%,-2.29% (inactive),inactive,inactive,inactive,inactive,
O=C1O[C@H]([C@@H](O)CO)C(O)=C1O,-15.9% and -7.94%,inactive,inactive,-3.01%,1.04% (inactive),inactive,inactive,inactive,inactive,
NC(=O)N/N=C/c1ccc([N+](=O)[O-])o1,,,inactive,1.55% and -8.19%,5.86% (inactive) and 14.5% (inactive),inactive,inactive,inactive,10.2 µM (active),inactive
CCCc1c(OCCCCc2nn[nH]n2)ccc(C(C)=O)c1O,,,inactive,22.4%,3.05% (inactive),inactive,,,,inactive
O=S(=O)(O)NC1CCCCC1,,,inactive,-8.27%,5.18% (inactive),inactive,inactive,inactive,inactive,
CC(CN1c2ccccc2Sc2ccccc21)N(C)C (centres undefined),10.3%,inactive,inactive,,,,inactive,inactive,,inactive
N[C@H](C(=O)O)c1ccc(O)cc1,,,,,,inactive,,,,
CCCCC(CC)COC(=O)c1ccccc1O (centres undefined),-12.2%,inactive,inactive,-3.04%,6.6% (inactive),inactive,inactive,inactive,,
Cc1cc(CC(=O)O)n(C)c1C(=O)c1ccc(Cl)cc1,,,inactive,,,inactive,inactive,inactive,inactive,
COc1ccccc1O,-7.45% and -9.73% and 7.42%,inactive,inactive,-10.5% and -8.87% and -4.21%,0.752% (inactive) and 5.31% (inactive) and 3.65% (inactive),inactive,inactive,inactive,inactive,
COC(=O)C1=C(C)NC(C)=C(C(=O)OC)C1c1ccccc1[N+](=O)[O-],,,inactive,8.81%,23.4% (inactive),,inactive,inactive,,inactive
O=C1c2c(O)cccc2Cc2cccc(O)c21,-24.2%,inactive,inactive,-14.8%,9.5% (inactive),inactive,inactive,inactive,inactive,

Structure (SMILES),max response [1],outcome [2],outcome [3],max response [4],max response [5],Potency [6],Potency [7],Potency [8],Potency [9],Potency [10]
CC1=C(/C=C/C(C)=C/C=C/C(C)=C/C(=O)O)C(C)(C)CCC1,,,inactive,,,,32.2 µM (active),inactive,inactive,
[Cl][In]([Cl])[Cl],-5.94%,inactive,,-2.25%,17.5% (inactive),inactive,,inactive,inactive,inactive
CCCCCCCCCCCCOS(=O)(=O)O,-1.31% [middle of 4 runs],inactive,inactive,-7.08% [middle of 4 runs],6.26% (inactive) [middle of 4 runs],inactive,,inactive,inactive,inactive
NC(=O)c1ncn([C@@H]2O[C@H](CO)[C@@H](O)[C@H]2O)n1,18.3%,inactive,,,,inactive,,,,
Cc1cccc(Nc2cc(Cl)nc(SCC(=O)O)n2)c1C,-6%,inactive,,-6.52%,-6.08% (inactive),inactive,inactive,inactive,inactive,
C[C@]12CC[C@@H]3c4ccc(O)cc4CC[C@H]3[C@@H]1CCC2=O,5.7%,inactive,inactive,4.88%,-13% (inactive),inactive,,,,
CNC(=O)Oc1ccc2c(c1)[C@]1(C)CCN(C)[C@@H]1N2C,-13.6%,inactive,inactive,-2.66%,1.77% (inactive),inactive,inactive,inactive,,
CCOC(=O)c1ccc(O)cc1,3.41%,inactive,inactive,-7.61%,4.29% (inactive),inactive,inactive,inactive,inactive,inactive
NCCNCCNCCNCCN,-10.7% and -8.96%,inactive,inactive,-6.87%,-26.1% (inactive),inactive,inactive,inactive,inactive,
Nc1ccc(S(=O)(=O)Nc2nccs2)cc1,11.3%,inactive,,-9.52%,19.3% (inactive),inactive,inactive,inactive,inactive,
COc1ccc2cc1Oc1ccc(cc1)C[C@H]1c3c(cc4c(c3Oc3cc5c(cc3OC)CCN(C)[C@@H]5C2)OCO4)CCN1C,,,,,,14.1 µM (active),,,,
CCCCOC(=O)c1ccc(O)cc1,0.828% and -8.13%,inactive,inactive,-11.5% and -9.16%,-15.2% (inactive) and -3.16% (inactive),inactive,,inactive,inactive,inactive
CC12CCC(CC1)C(C)(C)O2,-11.5%,inactive,,-6.73%,10.3% (inactive),inactive,inactive,inactive,inactive,
CCOC(CN1CCN(CC(C)C(=O)c2ccccc2)CC1)c1ccccc1 (centres undefined),,,,,,12.6 µM (active),inactive,,,
CCOC(=O)[C@H](CCc1ccccc1)N[C@@H](C)C(=O)N1C(=O)N(C)C[C@H]1C(=O)O,,,,,,inactive,inactive,inactive,inactive,
CC(=O)c1ccc2c(c1)N(CCCN(C)C)c1ccccc1S2,,,,,,4.47 µM (active),inactive,inactive,inactive,
COc1ccc(S(=O)(=O)Nc2nnc(CC(C)C)s2)cc1,,,,,,inactive,inactive,inactive,inactive,
CCn1cc(C(=O)O)c(=O)c2cnc(N3CCNCC3)nc21,,,,,,inactive,inactive,inactive,7.75 µM (active),
O=Cc1ccccc1C=O,,,,,,inactive,inactive,,,
CC(C)(C)NCC(O)COc1ccc(NC(=O)NC2CCCCC2)cc1 (centres undefined),,,,,,inactive,inactive,inactive,inactive,
CC1=C(CC(=O)O)c2cc(F)ccc2/C1=C\c1ccc(S(C)=O)cc1 (centres undefined),,,,,,inactive,inactive,inactive,inactive,
O=c1cc(CO)occ1O,,,,,,inactive,inactive,inactive,,

Structure (SMILES),max response [1],outcome [2],outcome [3],max response [4],max response [5],Potency [6],Potency [7],Potency [8],Potency [9],Potency [10]
C[C@](N)(Cc1ccc(O)cc1)C(=O)O,,,,,,inactive,inactive,inactive,inactive,
CC1=C(CC(=O)O)c2cc(F)ccc2/C1=C\c1ccc(S(C)(=O)=O)cc1,,,,,,inactive,inactive,,,
CCCCCCCCCCCCCCCCCCOCC(O)CO (centres undefined),,,,,,inactive,inactive,inactive,,
O=C(O)c1ccccc1-c1ccc(C(F)(F)F)cc1,,,,,,inactive,inactive,inactive,inactive,
Cc1cc(O)cc2c1O[C@](C)(CCC[C@H](C)CCC[C@H](C)CCCC(C)C)CC2,,,,,,inactive,inactive,inactive,,
CCC(=O)c1ccc(O)cc1,,,,,,inactive,inactive,inactive,,
Nc1ccc(S(=O)(=O)NC(=O)c2ccccc2)cc1,,,,,,inactive,inactive,inactive,inactive,
NC(CSCC(=O)O)C(=O)O (centres undefined),,,,,,inactive,inactive,inactive,inactive,
c1ccc2c(CC3=NCCN3)cccc2c1,,,,,,inactive,inactive,,,
N[C@@H](CSCCCO)C(=O)O,,,,,,inactive,inactive,inactive,inactive,
Cc1ccc2nc(N)[nH]c(=O)c2c1Sc1ccncc1,,,,,,inactive,inactive,inactive,,
C#CCN(C)Cc1ccccc1,,,,,,inactive,inactive,inactive,inactive,
CC(=O)Oc1ccc(C2(c3ccc(OC(C)=O)cc3)C(=O)Nc3ccccc32)cc1,,,,,,inactive,inactive,inactive,,
Nc1nc2c(ncn2CCC(CO)CO)c(=O)[nH]1,,,,,,inactive,inactive,inactive,inactive,
CCC(=O)Nc1ccc(O)cc1,,,,,,inactive,inactive,inactive,inactive,
CC[N+](CC)(CC)CCOc1ccc(/C=C/c2ccccc2)cc1,,,,,,14.1 µM (active),inactive,,,
CCCOC(=O)c1ccccc1,,,,,,inactive,inactive,inactive,inactive,
CC(=O)OCC(=O)[C@@]1(O)CC[C@H]2[C@@H]3CCC4=CC(=O)CC[C@]4(C)[C@H]3C(=O)C[C@@]21C,,,,,,inactive,inactive,,,
O=C(Oc1ccccc1C(=O)O)c1ccccc1O,,,,,,inactive,inactive,inactive,,
NC1CCN(c2cccc(Cl)n2)CC1,,,,,,inactive,inactive,inactive,inactive,
CCCn1cnc2c1c(=O)n(CCCCC(C)=O)c(=O)n2C,,,,,,inactive,inactive,inactive,,
C[C@@H]1CN(c2c(F)c(F)c3c(=O)c(C(=O)O)cn(C4CC4)c3c2F)C[C@H](C)N1,,,,,,inactive,inactive,inactive,inactive,
